Bioassay records as filed in PubChem.
TIM10 inh = growth inhibitors of isogenic TIM10 control yeast, primary screen, counter-screen for tim10-1 yeast inhibitor project, luminescence, uHTS; actives 1.4% (n = 330,000); inhibition, % at 10 µM; S. cerevisiae TIM10 strain growth, BacTiter-Glo luminescence, 24 h; AID 463195, 2010;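 active = inhibition of 40% or more at the single tested concentration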;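 note: wild-type TIM10 isogenic control strain grown at permissive 25 °C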
PfHsp90 set2 = growth inhibition of PfHsp90-expressing yeast, primary screen, antimalarial PfHsp90 inhibitor project, S. cerevisiae, BacTiter-Glo luminescence, single point, set 2. actives 0.32% (n = 310,000). AID 504621, 2011. inhibition, % at 9.4 µM. BacTiter-Glo ATP, 48 h; yeast lacking PDR1 and PDR3 efflux regulators;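 active = every replicate shows inhibition above about 80%, whatever the replicate mean, limit read from the data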;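 note: 0% = DMSO neutral controls and 100% = 20 µM radicicol positive controls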
SKKanGAS inh = S. pyogenes SKKanGAS growth inhibitors in kanamycin, primary screen, streptokinase expression inhibitor project, SKKanGAS strain, BacTiter-Glo luminescence | 6 h | inhibition, % at 7.5 µM | actives 1.3% (n = 300,000);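 active = mean replicate score, as percent of positive control median, at least 50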;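 note: strain carries kanamycin resistance gene driven by streptokinase promoter and grows in 40 µg/ml kanamycin; loss of luminescence reflects streptokinase promoter inhibition or plain growth inhibition; 0% = median of DMSO wells and 100% = positive control at its reference dose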
tim23-1 inh = growth inhibitors of tim23-1 mutant yeast, primary screen, luminescence, uHTS; S. cerevisiae tim23-1 growth, BacTiter-Glo luminescence, 24 h; inhibition, % at 20 µM; actives 1.3% (n = 330,000);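 active = growth inhibition of the mutant yeast at or above 50%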;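 note: temperature-sensitive mutant grown at 25 °C; plate controls were DMSO-treated mutant yeast for no effect and medium wells lacking yeast for full effect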
tim10-1 inh = growth inhibitors of tim10-1 mutant yeast, primary screen, luminescence, uHTS | S. cerevisiae tim10-1 ts strain growth, BacTiter-Glo, 24 h | inhibition, % at 20 µM | actives 2.2% (n = 330,000);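 active = inhibition of at least 40%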;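 note: mutant grown at 25 °C; 0% = DMSO wells with yeast and 100% = wells holding no yeast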
NALP3 yeast inh = NALP3 inflammasome inhibitors in reconstituted yeast, primary screen, luminescence, uHTS | actives 0.39% (n = 330,000) | Yeast reconstituted NLRP3/ASC/caspase-1, beta-gal luminescence, 24 h | inhibition, % at 10 µM;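 active = inhibition of 50% or more; inactive = inhibition below 50%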;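 note: plate controls were induced DMSO wells for no effect and uninduced yeast grown without galactose for full effect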
tim10-1 conf = growth inhibitors of tim10-1 mutant yeast, confirmation, single concentration, luminescence, S. cerevisiae; shares compounds with tim10-1 inh; S. cerevisiae tim10-1 ts strain growth, BacTiter-Glo, 24 h; inhibition, % at 20 µM; actives 56% (n = 7,400);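 active = inhibition of yeast growth at or above a set limit in either of two repeat tests at 20 µM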;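 note: tim10-1 mutant grown at permissive 25 °C to find synthetic lethal compounds; 0% = DMSO yeast wells and 100% = medium wells without yeast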
tim10 confirm = growth inhibitors of wild-type TIM10 yeast, confirmation, counter-screen for tim10-1 synthetic lethality project, single concentration, luminescence, S. cerevisiae; AID 463215, 2010; inhibition, % at 10 µM; S. cerevisiae tim10 strain growth, BacTiter-Glo luminescence, 24 h; shares compounds with TIM10 inh; actives 63% (n = 4,600);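 active = inhibition of yeast growth at or above a set limit in either of two replicates at 10 µM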;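 note: this counterscreen used the strain with wild-type TIM10; 0% = yeast with DMSO and 100% = medium wells lacking yeast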
tim23-1 confirm = tim23-1 mutant yeast growth inhibitors, confirmation, luminescence, single concentration; shares compounds with tim23-1 inh; S. cerevisiae tim23-1 growth, BacTiter-Glo luminescence, 24 h; inhibition, % at 20 µM; actives 83% (n = 4,400); AID 463218, 2010;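 active = inhibition above about 39% in either of two replicate wells at 20 µM, limit read from the data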;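 note: temperature-sensitive tim23-1 mutant grown at 25 °C; 0% = DMSO wells with yeast and 100% = medium wells without yeast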
* marks the source's active call; other numbers are inactive results; · = no result given. Rows were chosen to be rich in hits. Some 4.5% of all compounds tested hit in one or more screens of this group.

SMILES	TIM10 inh	PfHsp90 set2	SKKanGAS inh	tim23-1 inh	tim10-1 inh	NALP3 yeast inh	tim10-1 conf	tim10 confirm	tim23-1 confirm
COc1cccc(NC(=O)c2ccc(N3C(=O)C4CC=C(C)CC4C3=O)cc2)c1 (centres undefined)	15	6	1	8	-10	15	·	·	·
COc1ccc(CN(C)C(=O)c2cc(-c3ccc(OC)c(OC)c3)nc3ccccc23)c(OC)c1	13	7	9	22	9	18	·	·	·
COc1ccc(C(=O)NNC(=O)c2ccccn2)cc1	33	42	4	51*	52*	-1	40*	·	42*
Cc1ccc(-c2cc(-c3cccc(F)c3)n[nH]2)c(O)c1	48*	6	52*	59*	58*	25	51*	-5	21
CC1CCc2[nH]c3ccc(C(=O)N4CCCC(C(F)(F)F)C4)cc3c2C1 (centres undefined)	25	·	1	68*	42*	-3	30	·	55*
CCCCCCNS(=O)(=O)c1ccc(Cl)s1	-1	·	·	56*	43*	32	26	·	47*
O=C(CCl)Nc1sccc1C(=O)c1ccccc1	47*	-12	-10	60*	54*	-4	55*	52*	50*
COc1ccc(N2C(=O)CC(Sc3nccc(C)n3)C2=O)cc1 (centres undefined)	9	25	5	20	14	8	·	·	·
Cc1ccc(/C(N)=N/OC(=O)CCC2CCCCC2)cc1	83*	·	3	77*	60*	-1	44*	82*	71*
CC(=O)n1cc(N(C(=O)CCl)c2ccc(Cl)cc2)c2ccccc21	34	·	14	64*	48*	26	46*	·	41*
CC(=O)c1c(O)c2cccc3c2n(c1=O)CCC3	17	-2	2	54*	41*	18	30*	·	52*
COc1ccc(Cl)cc1NC(=O)C1CC(c2c(F)cccc2Cl)=NO1 (centres undefined)	65*	5	36	65*	80*	20	76*	72*	85*
CCOc1cc(Br)c(C(C)NC(=O)c2cccnc2)cc1OCC (centres undefined)	-2	·	0	15	-2	4	·	·	·
CCOC(=O)C1CCN(C(=O)c2cc3cc4cc(OC)ccc4nc3o2)CC1	53*	-24	-8	-8	48*	22	51*	-5	·
Cc1c(C(=O)NCc2ccc3c(c2)OCO3)oc2ccccc12	41*	·	4	53*	48*	19	42*	28	55*
COc1ccc2[nH]c(C)c(CCNC(=S)Nc3ccccc3C)c2c1	12	19	-6	6	29	4	·	·	·
COc1ccc(-c2cc(C(=O)N(C)Cc3cccc(OC)c3OC)c3ccccc3n2)cc1OC	50*	-4	25	70*	53*	2	64*	50*	94*
CCOC(=O)C(=NC(C)C)NNc1cc(Cl)ccc1Cl	2	6	2	27	28	9	·	·	·
COc1cc(SC)ccc1C(=O)Nc1nc2ccccc2[nH]1	88*	96*	107*	93*	90*	16	91*	88*	94*
COc1ccc2nc3oc(C(=O)N4CC(C)CC(C)C4)cc3cc2c1 (centres undefined)	15	-14	1	54*	59*	19	5	·	41*
NC(=NC(=O)c1ccc(OCC(F)(F)F)nc1)c1ccc(Cl)cc1	18	-4	-3	56*	68*	14	48*	·	42*
COCOc1ccc(C=O)c(O)c1	-7	5	0	13	4	7	·	·	·
NS(=O)(=O)c1ccc(NC(=O)COC(=O)CCc2ccccc2)cc1	0	4	-2	7	9	9	·	·	·
N/C(=N\OC(=O)c1ccccc1[N+](=O)[O-])c1cccnc1	4	·	-17	23	16	14	·	·	·
c1ccc(-c2ccc(-n3ccnc3)cc2)cc1	13	3	0	-12	-4	11	·	·	·
SMILES	TIM10 inh	PfHsp90 set2	SKKanGAS inh	tim23-1 inh	tim10-1 inh	NALP3 yeast inh	tim10-1 conf	tim10 confirm	tim23-1 confirm
Cc1cc(NC(=O)Nc2cccc(Cl)c2)n(-c2ccccn2)n1	29	-3	-2	70*	54*	29	41*	·	76*
CCN(C[C@H]1N[C@@](CC)(C(=O)OC)[C@H]2C(=O)N(C)C(=O)[C@@H]12)C(=O)NC(C)C	-6	-15	·	6	0	13	·	·	·
Cc1cccc(-n2c(-c3csc4ccccc34)n[nH]c2=S)c1	38	-20	2	51*	45*	17	30	·	43*
COC(=O)c1ccccc1NC(=O)C1CCCC1	5	14	-9	8	27	-9	·	·	·
CC/C(=N\NC(=S)Nc1ccc(OC)cc1)c1ccc(OC(F)F)cc1	34	-19	-11	53*	54*	25	46*	·	43*
COc1ccc(/C=N/n2cnc3c([nH]c4ccc(C)cc43)c2=O)cc1CN1CCCC1	6	-12	26	8	-1	14	·	·	·
COc1ccc(OC)c(S(=O)(=O)NCc2ccccn2)c1	-1	3	0	16	5	11	·	·	·
O=S(=O)(c1cccc(Br)c1)N1CCN(c2ccnc3cc(Cl)ccc23)CC1	36	-19	17	52*	50*	-16	30*	·	47*
COc1ccc(/C(C)=N/NC(=S)NCc2ccco2)cc1	33	-29	-13	51*	41*	7	48*	·	54*
